Shown are actives, neighbours in structure and some others; about 13% of the full set was active somewhere.
Lassa entry inh – Lassa virus entry inhibition; Lassa virus pseudotype entry inhibition, cell reporter; Potency, µM (series often up to 37.9 µM), for inactives: at the top dose activity change, negative = inhibition, actives largely listed as inhibitors; 1.2% of 300,000 active; AID 540256; calls by dose curve; tested in HEK293 cells; note: potency is the fitted concentration of half-maximal effect; % is set by controls: 0 for no effect and ±100 for the full control effect; nearly all actives have a fitted effect of over 50% in size
Shiga inhibitor – Shiga toxin inhibition; Vero cells, Shiga toxin protein synthesis inhibition reporter; inhibition, % at 38.7 µM; 9.2% of 290,000 active; AID 2315; in the data active = inhibition mostly above about 28%, no sharp cut-off; inactive = mostly below about 43%; note: 0% is about no effect
HCV inh – blocks hepatitis C virus; Huh7.5.1 HCVcc-Cre infection, luciferase reporter, 44 h; 3.4% of 340,000 active; Potency, µM (highest dose often 41.8 µM), inactives show at the highest dose activity change, negative = inhibition, actives largely listed as inhibitors; note: potency is the fitted concentration of half-maximal effect; % is set by controls: 0 for no effect and ±100 for the full control effect
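After 44 h co-culture of compound, cells and HCVcc-Cre (~0.5 moi), substrate is added for 15 min at room temperature and luciferase measured over 15 sec. Cells were seeded at 1,000/well and pre-cultured 4 h.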
FMDV antiviral – antivirals against foot and mouth disease virus; Potency, µM (series often up to 57.9 µM), for inactives: at the top dose activity change, negative = inhibition, hits mostly inhibitors; 1.2% of 410,000 active; AID 1159524; FMDV antiviral cell-based qHTS; calls by dose curve; tested in HEK293T cells; note: read-out not given here; potency is the fitted concentration of half-maximal effect; % is set by controls: 0 for no effect and ±100 for the full control effect; nearly all actives have a fitted effect of over 45% in size
CHX counter – counter-screen for Shiga toxin inhibitors: cycloheximide protein synthesis inhibition; cell reporter, cycloheximide protein synthesis inhibition counterscreen; max response, %; 12% of 300,000 active; AID 2314; in the data active = max response mostly above about 13%, no sharp cut-off; inactive = mostly below about 14%; note: read at 38.3 µM for the half of the compounds with a filed dose; 0% is about no effect
Marburg entry inh – Marburg virus entry inhibition. Marburg virus pseudotyped entry inhibition, cell reporter. Potency, µM (doses to about 37.8 µM), for inactives: at the highest dose activity change, negative = inhibition, hits mostly inhibitors. 1.8% of 300,000 active. AID 540276; calls by dose curve; tested in HEK293 cells; note: potency is the fitted concentration of half-maximal effect; % is set by controls: 0 for no effect and ±100 for the full control effect
HCV inh confirm – confirmation of hepatitis C virus inhibitors; shares compounds with HCV inh; 78% of 640 active; AID 720575; HCVcc-Cre infectious virus cell assay, luciferase, inhibition; Potency, µM (titrated, usually from 41.8 µM), for the others: top-dose activity, negative = inhibition, most hits filed as inhibitors; note: potency is the fitted concentration of half-maximal effect; nearly all actives have a fitted effect of over 80% in size
HCV host tox – toxic to HCV host cells, flagging false HCV inhibitors | shares compounds with HCV inh | HCV host cell line cytotoxicity counterscreen | Potency, µM (doses to about 41.8 µM), inactives show at the highest dose activity change, negative = cytotoxicity, actives largely listed as inhibitors | 22% of 640 active;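 note: potency is the fitted concentration of half-maximal effect; 44 h compound exposure; % is set by controls: 0 for no effect and ±100 for the full control effect; nearly all actives have a fitted effect of over 55% in size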
* = called active by the depositor; u = inconclusive; x = no result shown; ! = a repeat was not active; [ ] = remark or other dose. Unless noted, calls come from the whole dose curve; as a rule, active = well fitted curve in the direction sought with a large enough effect; inconclusive = small, poorly fitted or top-dose-only effect, or another doubt; inactive = no such curve, though single readings can be large; an effect the other way counts as inactive or inconclusive.

SMILES	Lassa entry inh	Shiga inhibitor	HCV inh	FMDV antiviral	CHX counter	Marburg entry inh	HCV inh confirm	HCV host tox
COC(=O)c1ccc2c(c1)C(C)(C)C(/C=C/c1ccc(O)cc1)=[N+]2C	u	-25.8	2.24µM*	10µM*	-9.9	u	4.99µM*	8.87µM*
COc1cc(NC(=O)c2ccc3c(c2)OCO3)ccc1NC(=O)c1ccco1	-2.0%	4.2	u	15.5%	0.6	3.5%[46.1 µM]	u	8.2%
CCN(Cc1ccccc1)c1ccc(/C=N/NC(=O)c2cccc(S(=O)(=O)N3CCOCC3)c2)cc1	u	-9.0	u	u	-2.6	u	5.6µM*	-34.4%
O=C(CCC1COc2ccccc2O1)N1CCCC1 (configuration not stated)	14.8%	8.1	-4.3%	18.2%	7.7	14.7%	x	x
COc1ccc(CCNC(=O)CSc2nnc(-c3ccc(F)cc3)o2)cc1OC	2.8%	-13.3	7.5%	u	4.7	-9.6%	x	x
CCOC(=O)c1c(C)n(C)c2cc(Br)c(OC)cc12	4.4%	-4.1	7.94µM*	-13.6%	-1.7	3.7%[14.2 µM]	14.1µM*	16.1%
CCOc1cc2c3c(c1)C1(Nc4ccccc4S1)C(=O)N3C(C)(C)CC2C (configuration not stated)	-29.6%	5.8	u	-13.5%	2.3	u	x	x
O=C(/C=C/c1ccccc1)Nc1cccc(C(=O)NCCCCc2ccccc2)c1	x	x	2.51µM*	-13.9%	x	x	11.2µM*	7.6%
COC(=O)c1ccccc1NC(=O)C1CC=CCC1C(=O)O (configuration not stated)	1.9%	-2.4	14.9%	9.5%	-2.7	29.5%	x	x
CCOc1ccc(CN2CCNC(=O)C2CC(=O)N(C)CC2CCOCC2)cc1 (configuration not stated)	13.7%	-10.9	11.1%	6.9%	-2.3	18.4%	x	x
COC(=O)C1CCN(C(=O)c2ccc3nccnc3c2)CC1	1.4%[46.1 µM]	-6.4	-1.7%	-6.4%	4.6	6.8%[46.1 µM]	x	x
COc1ccc(OC)c(S(=O)(=O)Nc2ccccc2SC)c1	-2.1%	-4.5	5.7%	32.7%	-2.4	-1.5%	x	x
CC1(c2ccc(OCC#N)cc2)C=C(c2ccc(OCC#N)cc2)n2nc(C(F)(F)F)nc2N1 (configuration not stated)	u	8.8	8.91µM*	u	-2.5	u	22.3µM*	35.2%
NS(=O)(=O)c1ccc(CCNC(=O)CN2CCN(c3ccccc3O)CC2)cc1	x	-9.4	-8.1%	2.3%	-1.4	x	x	x
C=CCN1C(=O)C(CC(=O)O)SC1=Nc1ccc(C(=O)O)cc1 (configuration not stated)	13.4%	-4.8	19.2%	-2.4%	10.0	-10.0%[46.1 µM]	x	x
CCN(CC)CCCNC(=O)c1cc(-c2ccc(Cl)cc2)on1	0.4%	6.0	8.91µM*	16.1%	1.5	u	22.3µM*	6.3%
COc1ccc(CNC(=O)c2ccc3nccnc3c2)cc1	19.9%	-15.5	14.3%	-16.1%	-1.1	11.7%	x	x
Cc1cc(Cl)ccc1OCC(=O)Nc1ccccc1CO	u	49.7*	3.16µM*	16.7%	24.9*	2.5%	7.91µM*	-11.2%
O=C(NC1CCCCC1)c1ccc2c(c1)N(Cc1ccccc1)C(=O)c1ccccc1S2	-20.9%[46.1 µM]	x	x	-7.7%	x	x	x	x
COc1ccc(CC(=O)Nc2nc(-c3cccnc3)cs2)cc1	u	-10.3	-27.5%	-20.1%	-4.1	-4.6%	x	x
CN(C)CCNC(=O)c1ccc(COc2ccc(Cl)cc2Cl)cc1	u	-16.4	7.94µM*	-14.5%	7.7	8.2µM*	15.8µM*	-40.8%
COC(=O)c1c(C)[nH]c(C(C)=O)c1C	21.4%	-12.0	2.1%	-18.2%	-4.9	u	x	x
CC(=O)C(Sc1ncnc2c1nnn2-c1ccc(F)cc1)C(=O)N(C)C (configuration not stated)	0.2%	16.9	-6.2%	u	5.1	-7.3%	x	x
CCOc1ccccc1C(=O)Nc1ccc2nc(N3CCN(c4ncccn4)CC3)cc(C)c2c1	u	x	2.24µM*	8.91µM*	x	13µM*	4.99µM*	-79.3%
COc1cc2ccccc2cc1C(=O)OCC(=O)N(C)c1c(N)n(Cc2ccccc2)c(=O)[nH]c1=O	0.2%	x	-5.1%	-11.6%	x	u	x	x
SMILES	Lassa entry inh	Shiga inhibitor	HCV inh	FMDV antiviral	CHX counter	Marburg entry inh	HCV inh confirm	HCV host tox
O=C(Nc1ccc(S(=O)(=O)N2CCCC2)cc1)c1ccc(CN2CCc3ccccc3C2)cc1	u	2.7	7.08µM*	u	-1.6	u	0.628µM*	0.995µM*
Cc1cc(CSc2ccc(Cl)cc2)ccc1N	1.5%[46.1 µM]	x	3.98µM*	14.9%	x	4.1%[46.1 µM]	6.28µM*	-11.5%
Cc1cc(NC(=O)c2ccccc2Cl)ccc1NC(=O)c1ccccc1	u	x	x	1.4%	x	x	x	x
O=C(O)Cc1ccc(Nc2cnn(C34CC5CC(CC(CC(=O)O)(C5)C3)C4)c(=O)c2Cl)cc1	u	3.7	27.1%	-12.7%	-2.9	-6.6%[46.1 µM]	x	x
CN(NC1OC(=O)c2ccccc21)c1ccccc1[N+](=O)[O-] (configuration not stated)	14.8%	9.7	9.3%	-0.6%	10.0	11.6%[46.1 µM]	x	x
Brc1cccc(CNc2nc3ccccc3n2CCN2CCCCC2)c1	x	-3.0	u	-28.8%	-1.0	x	x	x
C=C(CN(C)C)C(=O)c1cc(C)ccc1C	u	x	u	u	x	u	8.87µM*	7.91µM*
CC1(C)SC(=S)N(/N=C/c2cccnc2)C1N(O)C(=O)NC1CCCCC1 (configuration not stated)	-0.2%	-14.4	7.94µM*	67.3%	-2.5	-15.2%	11.2µM*	-13.9%
Cc1csc(N2CCN(c3cc4c(cc3Cl)nc(-c3ccncc3)n4CCCN3CCCC3)CC2)n1	x	-7.5	u	u	-2.6	x	14.1µM*	66.9%
O=C(OCC(=O)N1CCCCCC1)c1n[nH]c(=O)c2ccccc12	10.1%	-13.9	8.6%	6.6%	-1.0	22.1%	x	x
CCCCN(CC)CCNC(=O)c1cc2c(-c3ccc(Cl)cc3)nn(C)c2s1	u	-4.0	2.82µM*	2.8%	-2.3	3.55µM*	7.05µM*	13.9%
COc1ccc(NC(=O)CC2C(=O)N(c3ccccc3)C(=O)N2Cc2cccnc2)cc1 (configuration not stated)	0.0%[46.1 µM]	x	x	-10.1%	x	x	x	x
Fc1ccc(C(c2nnnn2Cc2cccs2)N2CCN(C3CCCC3)CC2)cc1 (configuration not stated)	u	-9.7	u	u	-2.2	u	-12.4%	-17.1%
O=C(NCc1ccccc1)C1Cc2ccccc2CN1C(=O)c1ccco1 (configuration not stated)	-4.5%[46.1 µM]	5.9	2.6%	10.3%	-3.4	-17.1%[46.1 µM]	x	x
Cc1cnc(-n2ncc(C(=O)NCC(C)(C)N3CCOCC3)c2C(C)C)nc1-c1ccc(F)cc1	x	x	x	2.8%	x	x	x	x

Bioassay records as filed in PubChem.
